An excerpt weighted towards active compounds, which were near 1.5% of everything screened.
CRFBP-R2 block: antagonists of CRF-binding protein/CRF-R2 receptor complex. 0.59% of 350,000 active. AID 588475. inhibition, % at 11.8 µM. HEK293 CRF-R2/CRF-BP, CRF-induced calcium fluorescence;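 active = inhibition of the ligand-induced calcium signal above about 50% at the single tested concentration, limit read from the data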
IDE cell inh: inhibitors of human insulin-degrading enzyme in cells | inhibition, % at 5.59 µM | AID 434962 | HEK cells, FAbetaB cleavage, fluorescence polarization | 0.41% of 320,000 active;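 active = percent inhibition above the average of all tested compounds plus 3 SD, set per screening campaign, cut at about 16% in these data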;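 note: IDE supplied by intact live HEK cells; FP after avidin binding of uncleaved biotin substrate so inhibition keeps polarization high; 0% = DMSO wells and 100% = 60 µM reference IDE inhibitor Ii1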
CRFR2-BP ag: agonists of human CRF-binding protein/CRF-R2 receptor complex. 0.46% of 350,000 active. activation, % at 13.2 µM. HEK293 CRF-R2/CRF-BP, calcium dye fluorescence (FLIPR); percent of saturating CRF peptide response;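 active = activation of at least 50%, plus an integration ratio under a set limit after plate pattern correction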;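 note: plate controls were neutral control wells without compound for no effect and CRF at EC100 for full effect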
Cardiac RTF inh: cardiac RTF calcium desensitization | P19429+P45379 | IANBD-labeled cardiac RTF, Ca2+ fluorescence | AID 493244 | inhibition, % at 7.15 µM | 0.12% of 340,000 active;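 active = inhibition above the mean inhibition of all tested compounds plus 3 SD, cut at about 17% in these data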;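 note: assay run at fixed EC70 calcium of 1.6 mM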
RTF Ca sens act: increases calcium sensitivity of human cardiac regulated thin filaments | P19429+P45379 | IANBD-labeled TnC RTF fluorescence at EC20 calcium; 0% EC20 calcium, 100% full calcium | activation, % at 7.2 µM | 0.24% of 340,000 active | AID 493008;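 active = activation above the mean over all tested compounds plus 3 SD, cut at about 30% in these data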;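 note: rise in fluorescence read as greater calcium sensitivity of cardiac thin filaments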
IDE act: boosts human insulin-degrading enzyme activity in HEK cells; P14735; FAbeta-B cleavage, fluorescence polarization; 0% vehicle, 100% cell-free pure enzyme wells; activation, % at 5.96 µM; 0.073% of 340,000 active; AID 493087;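 active = activation above the mean of all tested compounds plus 3 SD, set per screening campaign, cut at about 17% in these data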
Numbers without * were called inactive.

For COc1ccc(CCn2c(C(C)C)nc3c(c(=O)c4ccccc4n3C)c2=O)cc1 the results were CRFBP-R2 block 49.8, IDE cell inh 0.8, CRFR2-BP ag 114.8*, Cardiac RTF inh -12.5, RTF Ca sens act 2.3 and IDE act -5.0.
`CCN(CC)S(=O)(=O)c1ccc(=O)n(CC(=O)N2Cc3ccccc3CC2C(N)=O)c1` (centres undefined) gave CRFBP-R2 block -3.1, CRFR2-BP ag 3.7, Cardiac RTF inh 3.6, RTF Ca sens act 2.2 and IDE act 1.1.
`Cc1[nH]nc2c1C(c1ccsc1C)C(C#N)=C(N)O2` (centres undefined) gave CRFBP-R2 block -10.3, IDE cell inh 2.9, CRFR2-BP ag -0.7, Cardiac RTF inh -3.8, RTF Ca sens act 2.3 and IDE act 10.7.
C=CCSC1=N/C(=C\c2ccc3c(c2)OCO3)C(=O)S1 was read as CRFBP-R2 block -1.6, IDE cell inh 6.6, CRFR2-BP ag 1.0, Cardiac RTF inh -0.6, RTF Ca sens act 6.7 and IDE act 9.5.
Screening COCCn1c(SCC(=O)N2CCCCC2)nc2c(c1=O)SCC2 returned CRFBP-R2 block 7.8, IDE cell inh 2.5, CRFR2-BP ag -1.4, Cardiac RTF inh -5.2, RTF Ca sens act -1.2 and IDE act 6.0.
For Cc1ccc(S(=O)(=O)c2cc3c(=O)n4ccccc4nc3n(Cc3ccco3)c2=N)cc1C the results were CRFBP-R2 block 7.1, IDE cell inh 1.1 and CRFR2-BP ag 78.6*.
For COc1ccc(C2C(C(=O)c3ccco3)=C(O)C(=O)N2c2nnc(C)s2)cc1 (centres undefined) the results were CRFBP-R2 block 13.7, IDE cell inh -6.0, CRFR2-BP ag 5.4, Cardiac RTF inh -4.4, RTF Ca sens act 2.3 and IDE act 3.0.
Screening CN(C)c1ccc(/C=C2\CCC/C(=C\c3ccccc3)C2=O)cc1 returned CRFBP-R2 block -69.0, IDE cell inh 6.7, CRFR2-BP ag 31.2, Cardiac RTF inh -87.1, RTF Ca sens act 84.3* and IDE act -6.2.
Screening Cc1cc2c(cc1S(=O)(=O)CCC(=O)NC1CCCCC1C)OCC(=O)N2 (centres undefined) returned CRFBP-R2 block -87.1, IDE cell inh 0.5, CRFR2-BP ag 83.3*, Cardiac RTF inh -2.2, RTF Ca sens act 2.4 and IDE act 8.6.
Screening COc1cccc(S(=O)(=O)N(C)C[C@@H]2OCc3cnnn3CCCC(=O)N([C@H](C)CO)C[C@@H]2C)c1 returned CRFBP-R2 block 7.7 and CRFR2-BP ag -0.6.
`Cc1cc2c(c(C)c1Cl)C(c1ccc3c(c1)OCO3)CC(=O)O2` (centres undefined) gave CRFBP-R2 block -2.4, CRFR2-BP ag -2.6, Cardiac RTF inh 2.3, RTF Ca sens act -3.8 and IDE act 6.2.
Screening CC1CCN(S(=O)(=O)c2nnc(NC(=O)c3cccc(Cl)c3)s2)CC1 returned CRFBP-R2 block 59.5*, IDE cell inh 0.2, CRFR2-BP ag 12.8, Cardiac RTF inh 0.7, RTF Ca sens act -2.5 and IDE act 1.0.
Screening CCN(CC)CCN=c1c(C)nc(C#N)c(N)n1O returned CRFBP-R2 block -6.4 and CRFR2-BP ag 0.3.
Screening O=C(Nc1ccccc1Cl)c1ccc2nc(N3CCOCC3)sc2c1 returned CRFBP-R2 block 9.1, IDE cell inh 1.4, CRFR2-BP ag 1.3, Cardiac RTF inh 2.0, RTF Ca sens act -4.4 and IDE act -0.8.
Cc1ccc(S(=O)(=O)N[C@H](C(=O)OCC(=O)N2N=C(c3ccc(Cl)cc3)CC2c2ccco2)C(C)C)cc1 (some centres undefined) was read as CRFBP-R2 block -62.7, IDE cell inh -7.9, CRFR2-BP ag 57.6*, Cardiac RTF inh 1.3, RTF Ca sens act 5.5 and IDE act 0.1.
`O=C(c1ccccc1)c1nn(-c2ccc(Cl)cc2)cc1C(=O)c1cc2ccccc2oc1=O` gave CRFBP-R2 block 100.6*, IDE cell inh 1.1, CRFR2-BP ag 9.1, Cardiac RTF inh -4.5, RTF Ca sens act -0.9 and IDE act 4.2.
For O=[N+]([O-])c1c(Nc2ccc(O)cc2)cc(Cl)c2nonc12 the results were CRFBP-R2 block 66.9*, IDE cell inh 0.2, CRFR2-BP ag -1.8, Cardiac RTF inh 1.1, RTF Ca sens act -8.2 and IDE act -3.9.
Screening O=C(c1ccc(F)cc1)C1CCN(Cc2ccccc2F)CC1 returned CRFBP-R2 block 57.7* and CRFR2-BP ag -0.9.
Screening COC(=O)c1cc(NC(=O)c2ccccc2)c(=O)oc1/C=C/Nc1ccc(Oc2ccccc2)cc1 returned CRFBP-R2 block -167.3, CRFR2-BP ag 138.0*, Cardiac RTF inh -253.7, RTF Ca sens act 112.9* and IDE act -29.1.
CCOP(=O)(OCC)C(Nc1cccc([N+](=O)[O-])c1)c1ccccc1 (centres undefined) was read as CRFBP-R2 block 84.1*, IDE cell inh -2.5, CRFR2-BP ag -0.3, Cardiac RTF inh 2.5, RTF Ca sens act -0.7 and IDE act 3.3.
For COC(=O)[C@@]12CCCN1[C@H](c1ccc(-c3ccc(OC)cc3)cc1)[C@@H]1C(=O)N(C)C(=O)[C@@H]12 the results were CRFBP-R2 block -6.1, IDE cell inh -0.5, CRFR2-BP ag 0.9, Cardiac RTF inh 4.5, RTF Ca sens act 5.6 and IDE act -4.2.
For CC(=O)c1ccc(N2CCN(C(=O)/C=C/c3ccc(S(=O)(=O)N4CCOCC4)cc3)CC2)cc1 the results were CRFBP-R2 block 6.5, IDE cell inh 3.8, CRFR2-BP ag -1.8, Cardiac RTF inh -6.5, RTF Ca sens act 5.6 and IDE act -0.3.
CC(=O)c1cc(C#N)c(Oc2ccccc2)nc1C was read as CRFBP-R2 block 25.3, IDE cell inh -0.9, CRFR2-BP ag -6.4, Cardiac RTF inh -5.6, RTF Ca sens act -0.1 and IDE act -0.1.
For O=[N+]([O-])c1c(Nc2ccccn2)cc(Cl)c2nonc12 the results were CRFBP-R2 block 25.9, IDE cell inh 1.2, CRFR2-BP ag -2.3, Cardiac RTF inh 2.9, RTF Ca sens act 33.0* and IDE act -10.0.
For Cc1nn(-c2ccccc2)c(Cl)c1C(=O)NCCCCNC(=O)c1c(C)nn(-c2ccccc2)c1Cl the results were CRFBP-R2 block 8.9, IDE cell inh 3.9, CRFR2-BP ag -1.2, Cardiac RTF inh -3.5, RTF Ca sens act -0.9 and IDE act 4.2.
Cc1ccc(NC(=S)NC2CCCC2)cc1C was read as CRFBP-R2 block 12.0, IDE cell inh 2.0, CRFR2-BP ag -5.2, Cardiac RTF inh 7.6, RTF Ca sens act 6.6 and IDE act 4.3.
Screening CCN1C(=O)C(=O)N(Cc2ccc(OC)c(F)c2)C1=O returned CRFBP-R2 block 84.2*, IDE cell inh 3.9, CRFR2-BP ag -0.4, Cardiac RTF inh 0.8, RTF Ca sens act 0.1 and IDE act 3.8.
Screening NC(=O)CSc1nnnn1-c1ccc2c(c1)OCCO2 returned CRFBP-R2 block 81.2*, IDE cell inh -0.9, CRFR2-BP ag 0.9, Cardiac RTF inh -4.2, RTF Ca sens act -4.8 and IDE act 6.2.
